PMC7862700, “An all-to-all approach to the identification of sequence-specific readers for epigenetic DNA modifications on cytosine”

Legend:
Experiment in all cases: DAPPL (digital affinity profiling via proximity ligation, sequencing); 10 mM Tris-HCl pH 7.5, 50 mM NaCl, 1 mM DTT, 4% glycerol, room temperature, 30 min; GST-TFs on glutathione beads, 16-mer random dsDNA library, 0.1% formaldehyde crosslink after washing; high values mean tight binding
Conditions in all cases: protein: recombinant; tags: N-terminal GST; dsDNA, one strand shown
ERG = biological target: T1, ERG (Homo sapiens, UniProt P11308 1-479)
T1 sequence: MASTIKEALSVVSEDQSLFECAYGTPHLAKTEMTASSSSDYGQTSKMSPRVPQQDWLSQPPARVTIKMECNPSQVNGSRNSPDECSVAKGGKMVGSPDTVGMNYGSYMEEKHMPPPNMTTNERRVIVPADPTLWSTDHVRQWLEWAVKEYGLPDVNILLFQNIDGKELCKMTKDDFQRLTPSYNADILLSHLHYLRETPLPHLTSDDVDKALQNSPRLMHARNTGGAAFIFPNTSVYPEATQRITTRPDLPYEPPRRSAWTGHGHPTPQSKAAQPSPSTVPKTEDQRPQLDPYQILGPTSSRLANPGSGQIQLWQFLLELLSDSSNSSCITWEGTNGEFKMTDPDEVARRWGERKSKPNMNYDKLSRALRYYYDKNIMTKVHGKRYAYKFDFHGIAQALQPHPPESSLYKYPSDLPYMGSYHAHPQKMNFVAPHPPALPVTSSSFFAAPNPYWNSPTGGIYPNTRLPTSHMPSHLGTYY
How it was run: (§1)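 Human transcription factors were made in yeast as GST fusions, captured on glutathione beads and barcoded with DNA. With a tag-only sample included, the pool was incubated with 200 nmole of a random double-stranded 16-mer DNA library in Tris/NaCl/DTT/glycerol buffer at room temperature for 30 min, then crosslinked with 0.1% formaldehyde after washing, ligated by proximity, amplified and sequenced. For binding signal, each hexamer's read frequency for a factor is divided by its frequency for the tag-only sample.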

SPIB = SPIB (Homo sapiens, UniProt Q01892 1-262)
How it was run: as §1

ELK3 = biological target: T2, ELK3 (Homo sapiens, UniProt P41970 1-407)
T2 sequence: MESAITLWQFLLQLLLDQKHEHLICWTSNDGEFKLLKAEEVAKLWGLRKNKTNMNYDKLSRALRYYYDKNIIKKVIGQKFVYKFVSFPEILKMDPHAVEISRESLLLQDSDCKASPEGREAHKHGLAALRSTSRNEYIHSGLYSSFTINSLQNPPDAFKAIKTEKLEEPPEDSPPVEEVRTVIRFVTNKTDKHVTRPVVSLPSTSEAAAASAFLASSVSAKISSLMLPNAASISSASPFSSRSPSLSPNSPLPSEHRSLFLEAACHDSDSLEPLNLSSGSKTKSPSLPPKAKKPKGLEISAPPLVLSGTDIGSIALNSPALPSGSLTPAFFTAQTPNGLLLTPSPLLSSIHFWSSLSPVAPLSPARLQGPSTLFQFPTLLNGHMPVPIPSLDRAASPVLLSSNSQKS
How it was run: as §1

SPIC = biological target: T3, SPIC (Homo sapiens, UniProt Q8N5J4 1-248)
T3 sequence: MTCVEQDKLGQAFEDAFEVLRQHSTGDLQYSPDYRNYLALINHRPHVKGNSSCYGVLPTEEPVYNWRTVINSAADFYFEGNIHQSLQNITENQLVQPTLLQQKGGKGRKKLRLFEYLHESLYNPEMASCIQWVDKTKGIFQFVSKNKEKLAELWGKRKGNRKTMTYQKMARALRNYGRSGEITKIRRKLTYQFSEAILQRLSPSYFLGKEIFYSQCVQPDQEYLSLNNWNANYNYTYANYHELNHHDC
How it was run: as §1

ELF4 = ELF4 (Homo sapiens, UniProt Q99607 1-663)
How it was run: as §1

ELK4 = biological target: T4, ELK4 (Homo sapiens, UniProt P28324-2 1-405)
T4 sequence: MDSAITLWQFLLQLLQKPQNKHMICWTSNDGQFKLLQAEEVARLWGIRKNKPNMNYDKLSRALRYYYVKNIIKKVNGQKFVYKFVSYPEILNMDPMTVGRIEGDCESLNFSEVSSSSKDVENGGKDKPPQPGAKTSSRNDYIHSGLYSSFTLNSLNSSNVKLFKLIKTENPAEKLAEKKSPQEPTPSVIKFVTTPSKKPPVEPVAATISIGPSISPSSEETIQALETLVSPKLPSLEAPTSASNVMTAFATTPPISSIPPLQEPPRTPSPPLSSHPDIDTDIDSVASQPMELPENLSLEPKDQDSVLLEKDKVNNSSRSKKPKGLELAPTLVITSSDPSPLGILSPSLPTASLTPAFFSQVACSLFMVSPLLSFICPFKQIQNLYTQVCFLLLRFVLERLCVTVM
How it was run: as §1

ELF3 = biological target: T5, ELF3 (Homo sapiens, UniProt P78545 1-371)
T5 sequence: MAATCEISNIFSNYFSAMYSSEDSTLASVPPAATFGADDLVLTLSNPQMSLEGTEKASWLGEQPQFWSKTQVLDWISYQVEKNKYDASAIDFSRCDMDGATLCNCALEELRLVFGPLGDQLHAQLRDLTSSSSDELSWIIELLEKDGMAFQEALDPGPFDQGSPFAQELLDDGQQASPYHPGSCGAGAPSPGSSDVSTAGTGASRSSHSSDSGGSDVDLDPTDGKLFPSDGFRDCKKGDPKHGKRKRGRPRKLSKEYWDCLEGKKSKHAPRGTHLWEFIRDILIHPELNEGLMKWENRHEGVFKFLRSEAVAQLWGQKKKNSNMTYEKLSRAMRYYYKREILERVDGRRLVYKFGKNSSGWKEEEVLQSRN
How it was run: as §1

ETV1 = ETV1 (Homo sapiens, UniProt P50549 1-477)
How it was run: as §1

ERF = biological target: T6, ERF (Homo sapiens, UniProt P50548 1-548)
T6 sequence: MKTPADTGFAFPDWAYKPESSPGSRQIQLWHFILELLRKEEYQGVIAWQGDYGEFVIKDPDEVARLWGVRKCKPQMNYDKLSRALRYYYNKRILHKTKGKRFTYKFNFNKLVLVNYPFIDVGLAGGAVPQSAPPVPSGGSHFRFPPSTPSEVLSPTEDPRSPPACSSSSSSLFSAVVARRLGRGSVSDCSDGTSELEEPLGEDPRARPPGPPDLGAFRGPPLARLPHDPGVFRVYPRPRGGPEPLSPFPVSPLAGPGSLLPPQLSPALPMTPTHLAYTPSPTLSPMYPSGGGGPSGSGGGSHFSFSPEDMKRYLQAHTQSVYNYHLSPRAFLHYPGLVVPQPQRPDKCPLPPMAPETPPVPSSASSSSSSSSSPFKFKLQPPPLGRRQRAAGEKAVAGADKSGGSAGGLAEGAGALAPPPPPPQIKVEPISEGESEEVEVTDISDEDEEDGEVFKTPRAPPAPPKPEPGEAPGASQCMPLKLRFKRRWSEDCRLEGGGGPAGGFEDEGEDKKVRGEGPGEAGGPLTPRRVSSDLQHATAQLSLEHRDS
How it was run: as §1

ETV3L = biological target: T7, ETV3L (Homo sapiens, UniProt Q6ZN32 1-361)
T7 sequence: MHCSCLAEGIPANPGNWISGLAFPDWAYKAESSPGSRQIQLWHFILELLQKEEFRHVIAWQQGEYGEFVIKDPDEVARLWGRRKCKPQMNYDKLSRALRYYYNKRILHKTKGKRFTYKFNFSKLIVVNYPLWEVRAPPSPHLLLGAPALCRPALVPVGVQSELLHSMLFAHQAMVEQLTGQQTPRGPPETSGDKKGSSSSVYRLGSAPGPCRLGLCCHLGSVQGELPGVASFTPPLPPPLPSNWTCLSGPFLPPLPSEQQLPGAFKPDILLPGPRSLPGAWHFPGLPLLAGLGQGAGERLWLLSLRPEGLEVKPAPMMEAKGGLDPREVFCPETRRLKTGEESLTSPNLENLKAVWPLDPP
How it was run: as §1

SPDEF = biological target: T8, SPDEF (Homo sapiens, UniProt O95238 1-335)
T8 sequence: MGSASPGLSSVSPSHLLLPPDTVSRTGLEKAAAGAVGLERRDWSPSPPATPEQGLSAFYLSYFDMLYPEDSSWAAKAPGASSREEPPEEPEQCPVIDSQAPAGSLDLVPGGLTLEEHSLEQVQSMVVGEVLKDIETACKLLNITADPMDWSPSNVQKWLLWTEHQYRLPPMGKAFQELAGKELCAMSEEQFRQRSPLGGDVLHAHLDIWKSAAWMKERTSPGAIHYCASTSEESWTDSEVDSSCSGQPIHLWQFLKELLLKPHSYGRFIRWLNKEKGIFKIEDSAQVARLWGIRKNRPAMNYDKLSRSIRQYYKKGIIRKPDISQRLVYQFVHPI
How it was run: as §1

ETV7 = biological target: T9, ETV7 (Homo sapiens, UniProt Q9Y603 1-341)
T9 sequence: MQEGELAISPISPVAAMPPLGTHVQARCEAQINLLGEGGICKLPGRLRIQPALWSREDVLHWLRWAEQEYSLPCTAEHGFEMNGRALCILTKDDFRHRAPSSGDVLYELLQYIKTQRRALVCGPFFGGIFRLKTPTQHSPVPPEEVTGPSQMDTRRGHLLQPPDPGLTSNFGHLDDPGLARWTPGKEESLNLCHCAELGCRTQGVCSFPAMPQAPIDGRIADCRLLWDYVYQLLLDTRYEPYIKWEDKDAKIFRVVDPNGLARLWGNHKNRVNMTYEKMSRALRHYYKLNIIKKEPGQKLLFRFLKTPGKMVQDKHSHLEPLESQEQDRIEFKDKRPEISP
How it was run: as §1

ETV3 = biological target: T10, ETV3 (Homo sapiens, UniProt P41162-2 1-143)
T10 sequence: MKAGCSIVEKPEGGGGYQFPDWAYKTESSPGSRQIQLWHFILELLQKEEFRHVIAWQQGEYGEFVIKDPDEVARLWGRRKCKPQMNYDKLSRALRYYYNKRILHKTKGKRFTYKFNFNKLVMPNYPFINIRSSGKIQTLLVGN
How it was run: as §1

ETV6 = ETV6 (Homo sapiens, UniProt P41212 1-452)
How it was run: as §1

SPIB, sequence (Q01892 whole entry): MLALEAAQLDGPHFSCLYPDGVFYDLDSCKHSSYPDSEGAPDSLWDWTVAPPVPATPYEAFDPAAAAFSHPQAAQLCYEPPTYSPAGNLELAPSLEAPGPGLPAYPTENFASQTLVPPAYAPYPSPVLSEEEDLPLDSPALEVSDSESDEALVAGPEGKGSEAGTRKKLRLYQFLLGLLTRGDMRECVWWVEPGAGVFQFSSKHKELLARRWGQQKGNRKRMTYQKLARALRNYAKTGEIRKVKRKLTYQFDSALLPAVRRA
ELF4, sequence (Q99607 whole entry): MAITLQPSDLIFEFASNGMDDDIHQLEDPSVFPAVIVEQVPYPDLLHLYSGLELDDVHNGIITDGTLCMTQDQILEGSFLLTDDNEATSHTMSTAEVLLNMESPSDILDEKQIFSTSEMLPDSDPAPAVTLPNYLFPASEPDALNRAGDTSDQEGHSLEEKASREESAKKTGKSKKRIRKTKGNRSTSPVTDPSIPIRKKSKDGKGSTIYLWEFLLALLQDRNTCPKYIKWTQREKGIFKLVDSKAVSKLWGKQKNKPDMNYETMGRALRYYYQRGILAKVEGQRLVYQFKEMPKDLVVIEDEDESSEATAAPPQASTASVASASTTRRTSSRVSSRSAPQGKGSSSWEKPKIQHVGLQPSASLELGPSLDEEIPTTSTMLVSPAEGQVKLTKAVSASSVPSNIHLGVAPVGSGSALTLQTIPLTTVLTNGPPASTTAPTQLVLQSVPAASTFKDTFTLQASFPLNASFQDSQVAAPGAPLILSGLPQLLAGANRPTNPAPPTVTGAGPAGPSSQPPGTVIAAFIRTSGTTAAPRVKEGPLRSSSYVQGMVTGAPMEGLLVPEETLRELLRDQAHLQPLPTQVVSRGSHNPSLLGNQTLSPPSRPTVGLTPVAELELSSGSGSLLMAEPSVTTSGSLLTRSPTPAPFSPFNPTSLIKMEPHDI
ETV1, sequence (P50549 whole entry): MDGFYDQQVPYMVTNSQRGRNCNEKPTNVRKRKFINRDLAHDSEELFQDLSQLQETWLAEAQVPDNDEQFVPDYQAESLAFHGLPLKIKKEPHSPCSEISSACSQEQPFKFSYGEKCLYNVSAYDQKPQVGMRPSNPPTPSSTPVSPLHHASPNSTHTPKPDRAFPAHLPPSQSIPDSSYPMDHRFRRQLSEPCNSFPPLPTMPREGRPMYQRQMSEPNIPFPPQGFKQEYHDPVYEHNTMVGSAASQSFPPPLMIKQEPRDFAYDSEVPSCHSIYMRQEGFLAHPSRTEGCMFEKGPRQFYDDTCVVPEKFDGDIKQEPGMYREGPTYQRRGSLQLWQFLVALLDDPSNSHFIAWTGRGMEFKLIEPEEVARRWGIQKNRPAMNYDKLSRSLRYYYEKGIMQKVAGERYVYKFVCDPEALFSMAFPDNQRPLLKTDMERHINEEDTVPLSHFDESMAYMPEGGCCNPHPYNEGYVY
ETV6, sequence (P41212 whole entry): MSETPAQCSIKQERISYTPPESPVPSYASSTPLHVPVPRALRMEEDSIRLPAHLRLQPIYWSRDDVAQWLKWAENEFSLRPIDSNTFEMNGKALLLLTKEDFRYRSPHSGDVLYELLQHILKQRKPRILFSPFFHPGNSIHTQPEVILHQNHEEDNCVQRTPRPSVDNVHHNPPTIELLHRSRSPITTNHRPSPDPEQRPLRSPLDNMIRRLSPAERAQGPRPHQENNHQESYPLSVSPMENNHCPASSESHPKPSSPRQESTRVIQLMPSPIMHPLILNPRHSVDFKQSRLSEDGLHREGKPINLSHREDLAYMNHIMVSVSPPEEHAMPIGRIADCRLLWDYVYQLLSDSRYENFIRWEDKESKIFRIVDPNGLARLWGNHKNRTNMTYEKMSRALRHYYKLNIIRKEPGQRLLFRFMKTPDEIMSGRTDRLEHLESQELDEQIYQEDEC

TCGAGC
binding signal (ERG): 1.03 fold enrichment (6-mer frequency, TF over GST control)
binding signal (SPIB): 1.1 fold enrichment (6-mer frequency, TF over GST control)
binding signal (ELK3): 1.01 fold enrichment (6-mer frequency, TF over GST control)
binding signal (SPIC): 1.04 fold enrichment (6-mer frequency, TF over GST control)
binding signal (ELF4): 1.03 fold enrichment (6-mer frequency, TF over GST control)
binding signal (ELK4): 1.11 fold enrichment (6-mer frequency, TF over GST control)
binding signal (ELF3): 1 fold enrichment (6-mer frequency, TF over GST control)
binding signal (ETV1): 1.08 fold enrichment (6-mer frequency, TF over GST control)
binding signal (ERF): 1.03 fold enrichment (6-mer frequency, TF over GST control)
binding signal (ETV3L): 1.15 fold enrichment (6-mer frequency, TF over GST control)
binding signal (SPDEF): 1.08 fold enrichment (6-mer frequency, TF over GST control)
binding signal (ETV7): 1.09 fold enrichment (6-mer frequency, TF over GST control)
binding signal (ETV3): 1.03 fold enrichment (6-mer frequency, TF over GST control)
binding signal (ETV6): 1.02 fold enrichment (6-mer frequency, TF over GST control)
